Laboratory results published in article PMC4552634, “A New Set of Chemical Starting Points with Plasmodium falciparum Transmission-Blocking Potential for Antimalarial Drug Discovery” (PLoS ONE, 2015).
Where two headings read alike, the source gives them in different places. Screen size: about 13,000 compounds; about 3,200 (25%) showed an effect of 50% or more. This is one part of the list.

Tested on: P. falciparum stage V gametocytes
Set-up: BacTiter-Glo ATP luminescence viability of purified stage V gametocytes in 384-well plates, per cent inhibition versus DMSO
Details: 48 h, 5 µM, inhibitor

Compound | % Inhibition [%] | % Inhibition (% Inhibition) [%]
COc1ccc(Nc2nc(N/N=C/c3cc(Br)ccc3O)nc(Nc3ccc([N+](=O)[O-])cc3)n2)cc1 [TCMDC-124182] | 30.94 | –
CC(CN(C)C)C(=O)Nc1cccc(-c2ccc(-c3nc4ccccc4[nH]3)s2)c1 (centres unmarked) [TCMDC-137102] | -38.48 | –
COc1ccc2nccc(NC(=O)C3CCC(NCc4ccc5c(c4)NC(=O)CS5)CC3)c2c1 (centres unmarked) [TCMDC-141228] | 28.37 | –
Cc1ccc(O)cc1Nc1ccnc2cc(-c3ccc(CN4CCCCC4)o3)ccc12 [TCMDC-138384] | 25.1 | –
Clc1ccc2c(NN=Cc3cccnc3)ccnc2c1 [TCMDC-123968] | -19.33 | –
COC(=O)Cn1c(C2CCN(CC3CCN(C(=O)/C=C/c4ccc(Cl)c(Cl)c4)CC3)CC2)nc2ccccc21 [TCMDC-140298] | 2.762 | –
CCN(CC)CCNC(=O)c1ccc(NC(=O)c2cn(-c3ccccc3)nc2-c2cccs2)cc1 [TCMDC-124032] | 29.35 | –
COc1ccc2ncc(Cl)c([C@@H](O)CN3CCC(NCc4cc5c(cn4)OCCO5)CC3)c2c1 [TCMDC-135470] | 13.81 | –
S=C(Nc1ccc2c(c1)OCCO2)NC1CCC(CN2CCC(c3c[nH]c4ccccc34)CC2)CC1 (centres unmarked) [TCMDC-140205] | – | -9.163
Cc1nc2sccn2c1C(=O)NCCc1ccccc1Cl [TCMDC-136538] | 1.524 | –
CN1CCCN(c2ccnc3cc4c(cc23)N(C(=O)c2ccccc2Cl)CC4)CC1 [TCMDC-140239] | 27.46 | –
O=[N+]([O-])c1cccc(CNC2CCN(Cc3ccc(-c4ccccc4)cc3)CC2)c1 [TCMDC-141203] | 57.53 | –
COc1ccc(NC(=O)[C@H](CC(C)C)Nc2cc(C)nc(NCCc3ccccc3OC)n2)cc1 [TCMDC-134805] | -9.787 | –
O=C(Cc1cnc[nH]1)Nc1cccc(-c2ccc(-c3nc4ccccc4[nH]3)cc2)c1 [TCMDC-136947] | 6.174 | –
N#Cc1cccc(C(=O)Nc2ccc(-c3cccc(CN4CCCC4)c3)cc2)c1 [TCMDC-132674] | 97.51 | –
CCOC(=O)c1cncc(/C=C/c2cc(C)cnc2N)c1 [TCMDC-134321] | 18.35 | –
COc1ccc2nccc(N3CCC(CCNCc4ccc5c(n4)NC(=O)CS5)CC3)c2c1.Cl [TCMDC-141905] | -14.76 | –
Cc1ccc(NC(=O)c2ccc(N3CCC(c4ccccc4C)CC3)nc2)cc1 [TCMDC-134594] | 8.038 | –
Cc1ccc(C(CC(=O)Nc2nccs2)c2ccc(OC(C)C)cc2)cc1 (centres unmarked) [TCMDC-124467] | 72.01 | –
Cc1cc([N+](=O)[O-])ccc1NC(=O)Nc1cccc(C(F)(F)F)c1 [TCMDC-124561] | -49.1 | –
S=C(Nc1ccc2c(c1)OCCO2)NC1CCC(CN2CCC(c3c[nH]c4ccccc34)CC2)CC1 (centres unmarked) [TCMDC-140187] | – | 28.79
Cc1csc2nc(-c3ccccn3)nc(Nc3ccc4ncsc4c3)c12 [TCMDC-138923] | 100.3 | –
COc1cc(Cc2cnc(N)nc2N)cc(OCCCCc2nn[nH]n2)c1OC [TCMDC-138032] | 13.98 | –
CC(C)COc1ccc(Cl)cc1Cc1ccc(-c2nc3ccc(CCN4CCCC4)cc3[nH]2)o1 [TCMDC-136890] | 21.95 | –

Compound | % Inhibition [%] | % Inhibition (% Inhibition) [%]
COc1ccc(C2CC(c3cccs3)=NN2C(=O)CNc2cccc(C#N)c2)cc1OC (centres unmarked) [TCMDC-125050] | -31.46 | –
CCOc1cc2ccccc2cc1CNCCCCCCNCc1cc2ccccc2cc1OCC [TCMDC-137940] | 69.35 | –
O=C(NC1CCN(CC2(c3ccc(Cl)cc3)CCC2)CC1)c1cscn1 [TCMDC-124829] | 62.42 | –
COc1cc2nc(N3CCC(CNC(=O)c4ccc(C(C)=O)cc4)CC3)nc(N)c2cc1OC.O=C(O)C(F)(F)F [TCMDC-138210] | 69.3 | –
COc1cc(OC)cc(-c2nn(-c3ccc([N+](=O)[O-])cc3C#N)c(=S)n2Cc2ccco2)c1 [TCMDC-134715] | 75.07 | –
Cc1[nH]c(C)c(-c2ccc(Sc3ccc(Cl)cc3)cc2)c(=O)c1Br [TCMDC-137404] | 66.05 | –
COC(=O)c1sccc1NC(=S)NC1CCC(CN2CCC(c3c[nH]c4ccccc34)CC2)CC1 (centres unmarked) [TCMDC-140202] | – | 68.17
COc1ccc(C=C2SC(=N)N(c3ccccc3OC)C2=O)cc1 [TCMDC-124486] | 37.63 | –
Cc1cccc2nc(-c3ccc(-c4ccc(CNCc5ccc(CN)cc5)cc4)s3)[nH]c12 [TCMDC-132809] | 97.61 | –
Cc1cccc2nc(-c3ccc(-c4ccc(CNCCCNS(C)(=O)=O)cc4)s3)[nH]c12.O=C(O)C(F)(F)F [TCMDC-133085] | 13.51 | –
O=C(Nc1ccc2oc(-c3ccc(Br)cc3)nc2c1)c1ccc([N+](=O)[O-])o1 [TCMDC-123698] | 17.72 | –
O=C(Nc1ccc(-c2nc3ccccc3[nH]2)cc1)C1CCN(Cc2ccc(F)cc2)CC1 [TCMDC-124680] | 4.478 | –
CC(=O)Nc1ccc(C(=O)Nc2cccc(-c3ccc(-c4nc5cc(C(F)(F)F)ccc5[nH]4)s3)c2)cn1 [TCMDC-136825] | 32.63 | –
CCN(CC)CCNc1ccnc2[nH]c3ccc([N+](=O)[O-])cc3c12 [TCMDC-131978] | 4.282 | –
Cc1ccccc1CCNC(=O)c1cnc(N2CCN(c3ccncc3)CC2)c(Cl)c1 [TCMDC-134598] | 14.18 | –
CCSc1nnc(C2CCCN(CC(=O)Nc3cc(C(F)(F)F)ccc3Cl)C2)n1CC (centres unmarked) [TCMDC-123540] | 7.83 | –
CCCC(C)NC(=O)[C@H](CC1CCCCC1)NC(=O)c1ccc(O)c(-c2cccc(C(F)(F)F)c2)c1 (some centres unmarked) [TCMDC-140808] | 13.25 | –
COc1ccc(CN(C)C(=O)CCNS(=O)(=O)c2ccc3c(c2)OCCCO3)cc1F [TCMDC-125302] | 27.77 | –
O=C(CC(c1ccccc1)c1ccccc1O)N1CCOCC1 (centres unmarked) [TCMDC-125747] | -30.1 | –
O=C(Nc1cccc(-c2ccc(-c3nc4ccc(C(F)(F)F)cc4[nH]3)cc2)c1)c1ccncc1 [TCMDC-136967] | -31.79 | –
CC(C)(C)c1cc(Cn2ccnc2)cc(C(C)(C)C)c1O [TCMDC-131317] | -23.04 | –
Cc1ccc(C(=O)c2oc3ccc4c(C)cc(=O)oc4c3c2C)cc1 [TCMDC-125583] | -7.355 | –
C=C[C@H]1CN2CC[C@H]1C[C@H]2[C@H](O)c1ccnc2ccccc12 [TCMDC-123934] | 4.056 | –
CC(CC1CCCCC1)NCc1ccccc1OCCC(=O)N1CCCC1C(N)=O (centres unmarked) [TCMDC-140917] | -9.137 | –

Compound | % Inhibition [%] | % Inhibition (% Inhibition) [%]
COc1cc(Nc2ccnc3ccc(C(C)(C)C)cc23)cc(OC)c1OC [TCMDC-138886] | -36.54 | –
NC1CCCN(Cc2ccc(-c3ccc(-c4nc5ccc(F)cc5[nH]4)s3)cc2)C1 (centres unmarked) [TCMDC-133856] | 57.48 | –
Oc1ccccc1CN(CCCN(Cc1ccccn1)Cc1ccccc1O)Cc1ccccn1 [TCMDC-138469] | 77.52 | –
COc1ccc(CCCON2C(N)=NC(N)=NC2(C)C)cc1 [TCMDC-131693] | 15.23 | –
c1ccc2c(c1)ncn2-c1ccnc(Nc2ccncc2)n1 [TCMDC-138908] | 15.51 | –
COc1cc2ncnc(Nc3ccc(OCc4ccccc4Br)c(Cl)c3)c2cc1OC [TCMDC-131913] | 20.89 | –
CC(O)C(=O)O.CCOc1ccc2nc3cc(N)ccc3c(N)c2c1 [TCMDC-123983] | 24.81 | –
O=C(NC1CC1)c1cnc(N2CCC(Cc3ccccc3)CC2)c(Cl)c1 [TCMDC-134606] | 6.713 | –
CC(C)(C)c1ccc(NC(=O)c2cccc(CN3CCCN(Cc4cccc(O)c4)CC3)c2)cc1 [TCMDC-135983] | -11.1 | –
CCCC(CNCc1cccc(OCC)c1)CNc1cc(=O)c2ccccc2[nH]1 (stereo not drawn) [TCMDC-139432] | 35.2 | –
CS(=O)(=O)c1ccc(-c2cnc(N)c(-c3cccc(O)c3)c2)cc1 [TCMDC-133347] | 65.54 | –
CN1CCC(NCc2ccc(-c3ccc(S(=O)(=O)NCc4ccccc4)cc3)cc2)CC1 [TCMDC-132227] | 101.8 | –
CCCOc1cccc(C(=O)N[C@@H](Cc2ccccc2)[C@H](O)CNCc2cccc(OC)c2)c1 [TCMDC-136707] | 12.44 | –
CCOc1ccc(NC(=O)c2cccc(CN3CCCN(Cc4cccc(O)c4)CC3)c2)cc1 [TCMDC-135987] | -4.859 | –
CCC(=O)Oc1ccc(NC(=O)c2cccc(OC)c2)cc1 [TCMDC-131408] | 8.36 | –
N#Cc1cccc(CNC(=O)c2cccc(Nc3ccnc4ccc(F)cc34)c2)c1 [TCMDC-136309] | 21.53 | –
Cc1cc(NC(=O)NCCN2CCC(NS(=O)(=O)c3ccc(C(F)(F)F)cc3)C2)c2ccccc2n1 (centres unmarked) [TCMDC-136140] | 44.51 | –
CCN(CC)CCc1ccc2c(=O)cc(CCc3cccc(F)c3F)n(CC(=O)N(C)Cc3ccc(-c4ccc(C(F)(F)F)cc4)cc3)c2c1 [TCMDC-141559] | 137.8 | –
OCCCCCCNc1ccnc2[nH]c3ccc(I)cc3c12 [TCMDC-131830] | 10 | –
CN1CCN(c2ccnc3ccc(NC(=O)Nc4ccc(-c5ccncc5)c(C(F)(F)F)c4)cc23)CC1 [TCMDC-139260] | 40.16 | –
O=[N+]([O-])c1cc(/C=N/Nc2nc3ccccc3[nH]2)ccc1O [TCMDC-139076] | 6.997 | –
COC(=O)c1sccc1NC(=S)NC1CCC(CN2CCC(c3c[nH]c4ccccc34)CC2)CC1 (centres unmarked) [TCMDC-140184] | – | 87.69
COc1cc(Cc2cnc(NCCN3CCNCC3)nc2N)ccc1OCc1ccc(C(F)(F)F)cc1 [TCMDC-138704] | 48.16 | –
